Measured values reported in the supplement of paper PMC9694430.

Tests used:
Assay in all cases: thermal shift delta Tm vs DMSO control; higher = stronger stabilization (binding)
Conditions in all cases: 12.5 µM; protein concentration 2 µM
LOC_OS01G57100-cb003 = test system: LOC_OS01G57100-cb003
How it was run: (§1)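 Rice kinase domain constructs, made in E. coli and purified, were placed in 96-well plates at 2 μM in 19.5 μl of 100 mM potassium phosphate pH 7.5, 150 mM NaCl, 10% glycerol and 5 × SYPRO Orange, with compound in DMSO. A temperature ramp from 25°C to 95°C at 0.05°C/s was used for differential scanning fluorimetry. The melting temperature shift is a triplicate mean compared with DMSO-only protein, derived from Boltzmann fits.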

LOC_OS01G60330-cb001 = test system: LOC_OS01G60330-cb001
How it was run: as §1

LOC_OS01G60700-cb002 = test system: LOC_OS01G60700-cb002
How it was run: as §1

LOC_OS01G63280-cb003 = test system: LOC_OS01G63280-cb003
How it was run: as §1

LOC_OS01G67340-cb003 = test system: LOC_OS01G67340-cb003
How it was run: as §1

LOC_OS01G70970-cb002 = test system: LOC_OS01G70970-cb002
How it was run: as §1

LOC_OS02G07810-cb001 = test system: LOC_OS02G07810-cb001
How it was run: as §1

LOC_OS02G08530-cb003 = test system: LOC_OS02G08530-cb003
How it was run: as §1

LOC_OS02G14120-cb001 = test system: LOC_OS02G14120-cb001
How it was run: as §1

LOC_OS02G17970-cb001 = test system: LOC_OS02G17970-cb001
How it was run: as §1

LOC_OS02G45750-cb003 = test system: LOC_OS02G45750-cb003
How it was run: as §1

LOC_OS02G54510-cb004 = test system: LOC_OS02G54510-cb004
How it was run: as §1

LOC_OS03G04050-cb001 = test system: LOC_OS03G04050-cb001
How it was run: as §1

LOC_OS03G12390-cb001 = test system: LOC_OS03G12390-cb001
How it was run: as §1

LOC_OS03G27990-cb004 = test system: LOC_OS03G27990-cb004
How it was run: as §1

LOC_OS03G50450-cb001 = test system: LOC_OS03G50450-cb001
How it was run: as §1

LOC_OS03G50810-cb003 = test system: LOC_OS03G50810-cb003
How it was run: as §1

LOC_OS04G35114-cb001 = test system: LOC_OS04G35114-cb001
How it was run: as §1

LOC_OS04G38480-cb003 = test system: T1, LOC_OS04G38480-cb003
T1 sequence (whole entry): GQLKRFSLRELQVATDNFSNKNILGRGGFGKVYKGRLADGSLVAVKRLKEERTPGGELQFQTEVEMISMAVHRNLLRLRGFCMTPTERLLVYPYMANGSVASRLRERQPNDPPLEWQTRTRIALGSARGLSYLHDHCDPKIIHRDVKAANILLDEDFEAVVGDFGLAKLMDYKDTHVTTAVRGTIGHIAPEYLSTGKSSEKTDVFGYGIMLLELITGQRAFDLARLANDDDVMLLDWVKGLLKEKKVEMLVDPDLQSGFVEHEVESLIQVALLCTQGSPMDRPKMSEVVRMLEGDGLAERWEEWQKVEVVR
How it was run: as §1

LOC_OS04G41100-cb001 = test system: T2, LOC_OS04G41100-cb001
T2 sequence (whole entry): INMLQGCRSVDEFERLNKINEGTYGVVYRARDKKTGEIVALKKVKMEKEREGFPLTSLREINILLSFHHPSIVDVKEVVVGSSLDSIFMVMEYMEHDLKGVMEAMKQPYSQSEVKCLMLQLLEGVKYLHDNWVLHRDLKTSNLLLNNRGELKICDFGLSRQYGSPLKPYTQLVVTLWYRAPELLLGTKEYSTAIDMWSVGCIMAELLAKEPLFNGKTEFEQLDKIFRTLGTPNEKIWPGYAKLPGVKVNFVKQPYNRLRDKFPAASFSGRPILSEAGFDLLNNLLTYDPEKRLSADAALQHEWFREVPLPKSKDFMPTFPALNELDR
How it was run: as §1
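Further: purified Escherichia coli-expressed rice kinase domain construct.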

Row | Compound | thermal shift delta Tm (LOC_OS01G57100-cb003) [°C] | thermal shift delta Tm (LOC_OS01G60330-cb001) [°C] | thermal shift delta Tm (LOC_OS01G60700-cb002) [°C] | thermal shift delta Tm (LOC_OS01G63280-cb003) [°C] | thermal shift delta Tm (LOC_OS01G67340-cb003) [°C] | thermal shift delta Tm (LOC_OS01G70970-cb002) [°C] | thermal shift delta Tm (LOC_OS02G07810-cb001) [°C] | thermal shift delta Tm (LOC_OS02G08530-cb003) [°C] | thermal shift delta Tm (LOC_OS02G14120-cb001) [°C] | thermal shift delta Tm (LOC_OS02G17970-cb001) [°C] | thermal shift delta Tm (LOC_OS02G45750-cb003) [°C] | thermal shift delta Tm (LOC_OS02G54510-cb004) [°C] | thermal shift delta Tm (LOC_OS03G04050-cb001) [°C] | thermal shift delta Tm (LOC_OS03G12390-cb001) [°C] | thermal shift delta Tm (LOC_OS03G27990-cb004) [°C] | thermal shift delta Tm (LOC_OS03G50450-cb001) [°C] | thermal shift delta Tm (LOC_OS03G50810-cb003) [°C] | thermal shift delta Tm (LOC_OS04G35114-cb001) [°C] | thermal shift delta Tm (LOC_OS04G38480-cb003) [°C] | thermal shift delta Tm (LOC_OS04G41100-cb001) [°C]
1 | COCCNCc1ccc(-c2cc3nccc(Oc4ccc(NC(=O)C5(C(=O)Nc6ccc(F)cc6)CC5)cc4F)c3s2)nc1 [Sitravatinib (MGCD516)] | 0.24 | 1.12 | -0.27 | 1.87 | 7.72 | 5.29 | 0.47 | 2.12 | 7.48 | 1.18 | 6.42 | 1.08 | 0.75 | 0.75 | 1.06 | 0.57 | 3.13 | 6.52 | 3.71 | 3.13
2 | CCn1cc(-c2ccnc3[nH]c(-c4cccc(CN(C)C)c4)cc23)c(-c2ccc(NC(=O)N(C)C)cc2)n1 | 1.51 | 0.61 | 1.18 | 2.91 | 0.66 | 0.18 | 0.49 | 1.02 | 6.39 | 1.01 | 2.5 | 0.45 | 0.74 | 0.47 | 0.5 | 0.98 | 1.14 | 1.02 | 1.93 | 1.22
3 | C=CC(=O)N1CCC[C@@H](n2nc(-c3ccc(Oc4ccccc4)cc3)c3c(N)ncnc32)C1 | 1.42 | 1.09 | 0.54 | 3.76 | -0.23 | 1.12 | 0.96 | 1.16 | 0.34 | 0.6 | 1.46 | 1.25 | 0.88 | 0.1 | 0.51 | 1.39 | 1.07 | 3.03 | 1.2 | 0.37
4 | FC(F)(F)c1ccc(CNc2ccc(Cc3c[nH]c4ncc(Cl)cc34)cn2)cn1 [Pexidartinib (PLX3397)] | 1.87 | 3.92 | 0.67 | 2.9 | 3.78 | 2.89 | 1.03 | 3.22 | 9.87 | 2.01 | 6.87 | 0.69 | 0.27 | 2.08 | 0.52 | 0.54 | 1.63 | 9.82 | 4.16 | 0.51
5 | Cc1cc(Nc2ncc(Cl)c(Nc3ccccc3S(=O)(=O)C(C)C)n2)c(OC(C)C)cc1C1CCNCC1 [Ceritinib (LDK378)] | 1.94 | 0.68 | 1.4 | 0.34 | 0.19 | 0.94 | 0.36 | 5.56 | 1.28 | 0.2 | 0.68 | 0.09 | 0.7 | 2.72 | 0.52 | 0.56 | 0.58 | 0.66 | 1 | 0.26
6 | Cc1nc2ccc(-n3ncc(C(=O)c4cc5ccccc5[nH]4)c3N)cc2[nH]1 | -0.72 | 2.34 | -0.42 | 1.52 | 2.11 | 0.1 | 0.91 | 1.17 | 0.03 | 1.37 | 2.94 | 4.14 | 0.05 | 1.25 | 0.29 | -0.16 | 0.75 | 3.8 | 0.93 | -0.16
7 | CC(C)CCN1c2nc(Nc3cc(F)c(O)c(F)c3)ncc2N(C)C(=O)C1C (stereo not given) | 1.71 | 6.27 | 2.07 | 7.85 | 8.73 | 4.67 | 1.13 | 2.78 | 3.11 | 1.38 | 3.25 | 1.91 | 0.57 | 7.92 | 3.82 | 2.58 | 3.02 | 3.84 | 4.5 | 1.29
8 | Cc1cc(Nc2cc(N)ncn2)c(=O)n2c1C(=O)NC21CCCCC1 | 1.68 | 0.51 | -0.25 | -0.02 | 0.19 | 0.38 | -1.2 | 0.72 | 2.1 | -0.32 | 0.8 | 0.09 | 0.28 | 0.13 | 0.19 | 0.47 | 0.4 | 0.45 | 0.09 | 0.53
9 | CCS(=O)(=O)N1CCN(c2ccc(Nc3ncc(C(N)=O)c(NC4CC4)n3)cc2)CC1 | 0.76 | 9.63 | 1.4 | 1.68 | 3.04 | 7.22 | 0.35 | 3.19 | 5.36 | 1.18 | 8.46 | 4.48 | 0.19 | 6.9 | 5.89 | 5.37 | 4.92 | 6.29 | 2.13 | 2.54
10 | Cc1c(NC(=O)c2ccc(C(C)(C)C)cc2)cccc1-c1cn(C)c(=O)c(Nc2ccc(C(=O)N3CCOCC3)cc2)n1 | 1.59 | 0.51 | 1.36 | 0.36 | -0.03 | 0.22 | 0.9 | 0.31 | 0 | 0.66 | 1.07 | 0.28 | 0.82 | 1.85 | 0.51 | 0.69 | 0.7 | 0.72 | 0.87 | 0.43
11 | O=C(O)c1ccc2c(c1)nc(Nc1cccc(Cl)c1)c1ccncc12 [Silmitasertib (CX-4945)] | 2.46 | 4.93 | 1.42 | 1.39 | 0.58 | 0.36 | 0.97 | 1.24 | 2.72 | 1.95 | 1.82 | 1.5 | 0.25 | 4.4 | 4.14 | 0.83 | 1.55 | 6.87 | 1.13 | 0.77
12 | CCn1c(-c2nonc2N)nc2c(C#CC(C)(C)O)ncc(OC[C@H]3CCCNC3)c21 | 0.99 | 0.93 | 1.82 | -0.01 | -0.43 | 0.35 | 0.56 | 0.64 | 0.88 | -0.03 | 0.16 | -0.17 | 0.51 | -0.08 | 0.32 | 0.05 | 0.05 | 0.41 | 0.66 | 1.1
13 | C[C@@H]1CN(C(=O)c2ccc(NC(=O)c3cc(O[C@H](C)c4c(Cl)ccc(F)c4Cl)c(N)nn3)cc2)C[C@H](C)N1 [Ensartinib (X-396)] | 4.79 | -0.22 | 0.66 | -0.05 | 7.25 | 0.84 | 0.09 | 2.29 | 12 | 0.57 | 6.54 | 3.48 | -0.25 | 2.86 | 0.07 | 0.15 | 5 | 8.12 | 5.86 | 0.2
